Compound activity (PubChem BioAssay)
BAZ2B inh = blocks human BAZ2B. Q9UIF8. AlphaScreen BAZ2B-H3K14Ac peptide displacement. Potency, µM (titrated, usually from 114 µM), for inactives: at the top dose activity change, negative = inhibition, hits mostly inhibitors. 360,000 compounds, 4.4% hits; also: % is scaled to controls: 0 for no effect and ±100 for the full control effect; nearly all actives have a fitted effect of over 60% in size
Target sequence (Q9UIF8 whole entry, looked up): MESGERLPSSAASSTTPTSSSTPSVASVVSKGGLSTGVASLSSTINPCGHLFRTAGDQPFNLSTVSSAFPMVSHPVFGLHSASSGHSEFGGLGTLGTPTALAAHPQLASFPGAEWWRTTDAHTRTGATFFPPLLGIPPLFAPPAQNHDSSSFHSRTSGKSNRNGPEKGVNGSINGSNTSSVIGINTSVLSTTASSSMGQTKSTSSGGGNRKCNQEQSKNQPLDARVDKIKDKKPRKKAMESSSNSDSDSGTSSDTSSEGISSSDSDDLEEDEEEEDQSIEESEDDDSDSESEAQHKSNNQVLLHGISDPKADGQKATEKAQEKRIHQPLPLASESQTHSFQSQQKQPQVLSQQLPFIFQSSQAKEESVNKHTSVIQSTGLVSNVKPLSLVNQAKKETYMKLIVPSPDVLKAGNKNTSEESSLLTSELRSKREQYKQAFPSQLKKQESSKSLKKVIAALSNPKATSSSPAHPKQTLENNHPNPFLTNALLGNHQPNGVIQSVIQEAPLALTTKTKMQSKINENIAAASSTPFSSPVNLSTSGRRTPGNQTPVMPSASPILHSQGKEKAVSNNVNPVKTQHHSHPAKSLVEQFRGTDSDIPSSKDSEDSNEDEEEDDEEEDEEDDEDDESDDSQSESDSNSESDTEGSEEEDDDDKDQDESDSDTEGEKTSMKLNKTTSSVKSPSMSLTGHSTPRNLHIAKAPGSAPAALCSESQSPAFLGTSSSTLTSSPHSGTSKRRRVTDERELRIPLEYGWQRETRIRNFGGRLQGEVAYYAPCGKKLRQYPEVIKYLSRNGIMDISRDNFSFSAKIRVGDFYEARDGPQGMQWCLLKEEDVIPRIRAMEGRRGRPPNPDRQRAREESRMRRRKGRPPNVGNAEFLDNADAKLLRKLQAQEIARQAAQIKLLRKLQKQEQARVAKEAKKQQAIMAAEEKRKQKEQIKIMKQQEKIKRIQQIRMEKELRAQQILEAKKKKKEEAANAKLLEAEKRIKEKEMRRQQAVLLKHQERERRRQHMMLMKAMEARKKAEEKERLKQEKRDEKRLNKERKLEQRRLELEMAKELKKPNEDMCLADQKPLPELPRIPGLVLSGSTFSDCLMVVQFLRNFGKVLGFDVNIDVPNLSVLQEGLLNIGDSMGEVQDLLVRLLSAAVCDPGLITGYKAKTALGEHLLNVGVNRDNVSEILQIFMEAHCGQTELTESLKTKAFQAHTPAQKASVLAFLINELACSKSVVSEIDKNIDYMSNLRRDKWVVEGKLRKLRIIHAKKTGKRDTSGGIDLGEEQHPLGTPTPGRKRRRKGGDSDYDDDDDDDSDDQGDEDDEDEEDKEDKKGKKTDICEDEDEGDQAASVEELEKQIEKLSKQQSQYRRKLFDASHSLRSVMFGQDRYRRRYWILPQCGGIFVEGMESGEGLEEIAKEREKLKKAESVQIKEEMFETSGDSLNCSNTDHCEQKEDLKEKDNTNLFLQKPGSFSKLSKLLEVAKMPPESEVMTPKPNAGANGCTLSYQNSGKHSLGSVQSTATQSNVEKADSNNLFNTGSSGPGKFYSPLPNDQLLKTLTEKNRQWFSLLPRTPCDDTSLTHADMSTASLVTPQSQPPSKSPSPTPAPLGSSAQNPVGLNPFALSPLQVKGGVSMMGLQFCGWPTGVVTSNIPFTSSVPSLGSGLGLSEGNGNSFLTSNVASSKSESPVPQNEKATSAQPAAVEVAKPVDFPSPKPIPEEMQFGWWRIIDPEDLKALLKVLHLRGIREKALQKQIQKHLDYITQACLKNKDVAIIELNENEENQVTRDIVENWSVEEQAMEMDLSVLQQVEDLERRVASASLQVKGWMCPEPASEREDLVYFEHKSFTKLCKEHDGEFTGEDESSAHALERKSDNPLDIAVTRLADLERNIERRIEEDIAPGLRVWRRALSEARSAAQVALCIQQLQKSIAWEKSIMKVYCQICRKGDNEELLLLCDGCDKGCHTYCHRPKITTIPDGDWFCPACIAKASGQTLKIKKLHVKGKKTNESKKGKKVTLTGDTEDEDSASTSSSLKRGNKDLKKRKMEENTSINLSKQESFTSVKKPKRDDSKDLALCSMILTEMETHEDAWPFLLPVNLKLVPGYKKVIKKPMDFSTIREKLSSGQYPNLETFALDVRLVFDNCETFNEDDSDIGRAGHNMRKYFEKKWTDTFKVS
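Inhibition is scored as reduced AlphaScreen emission. The BAZ2B/b-H3(5-23)K14Ac complex (50 nM each) in PBS pH 7.4, 0.01% Tween-20 meets compound (up to 110 uM) for 30 min at RT before bead addition.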
PLK1 PBD inh = blocks phosphopeptide binding to human PLK1 polo-box domain. P53350. Plk1 PBD binding of FITC phosphopeptide, fluorescence polarization. Potency, µM, for inactives: max response, negative = inhibition, usual class: inhibitors. 360,000 compounds, 2.8% hits; also: series mostly up to about 57 µM; % is scaled to controls: 0 for no effect and ±100 for the full control effect; nearly all actives have a fitted effect of over 65% in size
12-LOX inh = inhibitors of human 12S-lipoxygenase ALOX12; AID 1671190; 580,000 compounds, 1.1% hits; P18054; Potency, µM (top dose mostly 108 µM), for inactives: top-dose activity change, negative = inhibition, most hits filed as inhibitors; purified 12hLO, xylenol orange hydroperoxide absorbance; also: % is scaled to controls: 0 for no effect and ±100 for the full control effect
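Purified human 12hLO (150 nM final) in 25 mM Hepes, 0.01% Triton X-100, pH 7.0 was preincubated 15 min at room temperature with compound. Then 40 uM arachidonic acid was added, 30 min. Hydroperoxide was read by Fe-XO absorbance ratio 573/405 nm.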
JMJD2A Tudor inh = blocks the human JMJD2A Tudor domain; O75164; AlphaScreen JMJD2A-Tudor / H3K4me3 peptide binding; Potency, µM (doses to about 114 µM), for inactives: at the top dose activity change, negative = inhibition, actives largely listed as inhibitors; 390,000 compounds, 4.4% hits; also: % is scaled to controls: 0 for no effect and ±100 for the full control effect; nearly all actives have a fitted effect of over 50% in size
G9a inh = inhibitors of human histone lysine methyltransferase G9a | Q96KQ7 | G9a H3K9 monomethylation, AlphaScreen, 2 h | Potency, µM (highest dose often 102 µM), for the others: at the highest dose activity, negative = inhibition, usual class: inhibitors | 350,000 compounds, 8.8% hits | AID 504332; also: % is scaled to controls: 0 for no effect and ±100 for the full control effect; nearly all actives have a fitted effect of over 75% in size
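Signal arises when biotinylated H3K9 peptide, once monomethylated, bridges streptavidin donor and antibody-captured acceptor beads. Enzyme at 20 nM was preincubated 15 min with test compounds; peptide 500 nM and SAM 20 uM then reacted for 2 h.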
HP1b binding inh = HP1-beta chromodomain-methylated histone interaction inhibition; Potency, µM (doses to about 114 µM), inactives show top-dose activity change, negative = inhibition, hits mostly inhibitors; 390,000 compounds, 0.56% hits; AlphaScreen HP1-beta / biotin-H3K9me3 peptide binding; also: nearly all actives have a fitted effect of over 70% in size
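AlphaScreen: HP1-beta (50 nM) preformed 30 min with biotin-H3(1-18)K9me3 peptide (50 nM) in PBS pH 7.4, 0.01% Tween-20. Compound added for 30 min at RT, then streptavidin donor/nickel chelate acceptor beads (10 ug/mL) for 30 min.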
* marks the source's active call; other numbers are inactive results; ? = inconclusive; . = no result shown; ! = a repeat was not active; [ ] = remark or other dose. An excerpt weighted towards active compounds, which were near 9% of everything screened. Calls follow the shape of the dose curve; as a rule, active = well fitted curve in the direction sought with a large enough effect; inconclusive = small, poorly fitted or top-dose-only effect, or another doubt; inactive = no such curve, though single readings can be large; an effect the other way counts as inactive or inconclusive. Potency is read from the fitted curve at half-maximal effect.

SMILES	BAZ2B inh	PLK1 PBD inh	12-LOX inh	JMJD2A Tudor inh	G9a inh	HP1b binding inh
COc1ccc(C(=O)N2CCC3(CC2)NC(=O)N(Cc2ccc(F)cc2)C3=O)c(OC)c1	.	.	1%	.	.	.
Cc1cccc(OCC2(CNC3CCOCC3)C[C@@H](O)[C@@H](O)C2)n1 (stereo partly drawn)	.	.	25µM*	.	.	.
S=C1NC2=C(CCc3ccccc32)C(c2ccccc2Cl)N1 (stereo not drawn)	.	.	8.9µM*	.	.	.
O=[N+]([O-])c1ccc(N2N=C(c3ccccc3)CC2c2ccccc2O)cc1 (stereo not drawn)	-35%	.	25µM*	.	?	.
COc1ccc(CNC(=S)Nc2ccc(F)c(Cl)c2)cc1	?	-12%	-19%	13%	-5%	36%
COc1ccc(NC2=CC(=O)CC(C)(C)C2)cc1	3%	-8%	16%	0%	-9%	69%
CC1=C(C#N)C(=O)N(C2CCS(=O)(=O)C2)C(=O)/C1=C\c1ccc(C)o1 (stereo not drawn)	45µM*	.	.	.	20µM*	.
O=C(COC(=O)/C=C/c1cccs1)Nc1nc(-c2cccc(Br)c2)cs1	-2%	3%	-1%	-8%	18%[59 µM]	35%
COc1cc(CCCN2CCNC[C@@H]2C(C)O)cc(OC)c1OC (stereo partly drawn)	7%	-2%	-1%	-10%	-15%[2.33 µM]	45%
C=CCN(CC=C)C(=S)Nc1ccc2nsnc2c1	-11%	-7%	?	4%	18µM*	34%
Cc1nn(C)c(C)c1CS(=O)(=O)c1ccccc1	-6%	-16%	6%	-11%	50µM*	35%
N=C(N)SCc1ccccn1	35µM*	-13%	?	22µM*	?	-4%
O=C(CSc1ncccn1)NN=C1CCCCCCC1	-7%	-2%	6%	1%	7%[59 µM]	33%
Cc1cc(C)c2nc(N3CCC(C(=O)N4CCN(C(=O)c5ccco5)CC4)CC3)sc2c1	?	-9%	?	?	?	-16%
COc1cc2ccc(-c3ccc4ccccc4n3)cc2cc1OC	.	2%	-12%	.	.	.
O=C(NNC(=S)NC1CCCCC1)c1cccc(S(=O)(=O)Nc2ccccc2Cl)c1	-31%	30µM*	?	?	?	?
COC(=O)C(C)Sc1nnc(Cc2cc(=O)[nH]c(=O)[nH]2)n1-c1cccc(OC)c1 (stereo not drawn)	12%	-6%	?	-5%	?	56%
N#Cc1ccccc1OCC(=O)Nc1ccc(N2CCOCC2)cc1N1CCOCC1	0%	9%	16%	-3%	-10%[12.7 µM]	21%
O=C(NC(=S)NCCN1CCOCC1)c1ccc(Cl)cc1Cl	1%	-6%	?	-4%	-25%[59 µM]	12%
O=c1[nH]c(N2CCc3ccccc3C2)nc2c1CCN(Cc1ccc(F)cc1)CC2	.	.	19%	.	.	.
CCc1ccc(NC(=O)CCc2nc3ccccc3[nH]2)cc1	-12%	-6%	6%	-24%	-19%	6%
O=[N+]([O-])c1ccc(NNC(=S)Nc2ccccc2)cc1	50µM*	?	.	50µM*	?	56µM*
CCOc1ccccc1OCc1nn2c(COc3ccccc3)nnc2s1	-21%	4.7µM*	?	?	?	?
O=C(O)CCN1CCc2ccccc2C1c1cccs1 (stereo not drawn)	-38%	-3%	-9%	3%	50µM*	36%
CCc1cc2c(NCCN3CCCCC3)ncnc2s1	4%	-3%	?	?	50µM*	28%
SMILES	BAZ2B inh	PLK1 PBD inh	12-LOX inh	JMJD2A Tudor inh	G9a inh	HP1b binding inh
Cc1ccc(C#N)c(SCc2ccccc2F)n1	141%	-5%	-7%	208%	.	264%
COC(=O)[C@H](CC(C)C)N(CCc1cn(CC2CCCCC2)nn1)S(=O)(=O)c1ccc(F)cc1Br	.	.	28%	.	.	.
NCCS(=O)O	.	.	-11%	.	19µM*!	.
CC1OC(CC(=O)O)CC2=C1C(=O)c1c(O)cccc1C2=O (stereo not drawn)	.	2.4µM*	?	56µM*	.	?
O=C(OCCN1CCOCC1)c1ccccc1Cl	.	-4%	?	-7%	.	56%
C=CCn1c(SCC(=O)c2ccc(O)c(O)c2)nnc1-c1cccc(Cl)c1	50µM*	-20%	?	?	-4%[0.501 µM]	-6%
NC(=O)c1ccc(Cl)c2ccccc12	-1%	-1%	-29%	-5%	-3%	14%
O=C(O)c1cc(N/N=C/c2ccc(N3CCOCC3)s2)ccc1Cl	50µM*	?	?	45µM*	2.2µM*	?
CCOc1ccc(NC(=O)COc2cc(C)cc(C)c2)c2cccnc12	.	.	9%	.	.	.
CCCC(NC(=O)CCl)c1ccccc1 (stereo not drawn)	7%	-9%	6%	-4%	?	23%
CN1CC[C@H]2CN(C(=O)CCCc3ccc(F)cc3)C[C@@]2(C(=O)O)C1	.	.	-2%	.	.	.
COCCNc1nc2nonc2nc1N1C[C@H]2CC[C@H]1C2	4%	1%	412%	7%	79µM*	37%
CC[n+]1c(C)sc2c(C)cc(C)cc21	-1%	-17%	?	-28%	-46%[59 µM]	55%
Cc1cc(C)c2nc(NNC(=O)c3ccc(S(=O)(=O)N4CC(C)CC(C)C4)cc3)sc2c1 (stereo not drawn)	10µM*	-21%	6.3µM*	16µM*	28µM*	-12%
O=C(N/N=C/c1ccc2cccnc2c1)c1ccco1	5%	1%	-15%	-9%	28µM*	24%
